Values without a mark were called inactive. Entries that show only a call come without a potency. For some assays here: Potency and affinity values are given separately. Activity calls are given as the source filed them. Unless noted, how the calls were made is not given here.
Assays:
[1] = antimalarial activity against Dd2 strain (AID 2302;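 active means growth inhibition above 50% at the single 2 µM test dose, taken to imply half-maximal potency below 2 µM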); conditions: P. falciparum Dd2 in RBCs, LDH growth readout, 72 h; at 2 µM; hits give high values
[2] = HepG2 cytotoxicity, primary screen, cytotoxicity control for P. falciparum antimalarial project, cell-based, ATP luminescence (AID 2303;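 active means inhibition above 50%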); conditions: HepG2 viability, 24-48 h, at 10 µM, hits give high values
[3] = target: L-lactate dehydrogenase (Plasmodium falciparum (isolate CDC / Honduras)) (UniProt Q27743); assay: PfLDH activity inhibition – cell lysate, 3D7 strain, counter-screen for P. falciparum growth inhibition project (AID 2304); conditions: P. falciparum 3D7 crude extract, LDH APAD/NBT absorbance; at 2 µM; hits give high values
Sequence of L-lactate dehydrogenase (Plasmodium falciparum (isolate CDC / Honduras)) (Q27743 whole entry, looked up): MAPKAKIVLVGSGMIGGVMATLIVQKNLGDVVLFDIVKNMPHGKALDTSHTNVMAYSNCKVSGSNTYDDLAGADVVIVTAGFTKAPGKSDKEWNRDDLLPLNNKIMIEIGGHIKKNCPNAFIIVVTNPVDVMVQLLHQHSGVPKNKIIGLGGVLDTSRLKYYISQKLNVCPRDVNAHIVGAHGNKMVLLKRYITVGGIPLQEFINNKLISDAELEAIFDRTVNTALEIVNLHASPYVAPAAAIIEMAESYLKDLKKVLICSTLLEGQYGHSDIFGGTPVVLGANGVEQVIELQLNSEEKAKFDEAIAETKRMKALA

[4] = inhibition of 3D7 malaria parasite growth – strain 3D7 (AID 2306); conditions: P. falciparum 3D7 erythrocytic growth, LDH absorbance, 72 h; at 2 µM; hits give high values
[5] = target: Calcium-dependent protein kinase 1 (Plasmodium falciparum (isolate 3D7)) (UniProt P62344); assay: PfCDPK1 kinase inhibitors, biochemical, TCAMS library (AID 1159585; cut-off not given, nearly all actives have IC50 up to about 0.98 µM;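 further: inhibitors leave more ATP so luminescence rises with inhibition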); conditions: recombinant PfCDPK1, Kinase-Glo ATP depletion luminescence
Sequence of Calcium-dependent protein kinase 1 (Plasmodium falciparum (isolate 3D7)) (P62344 whole entry, looked up): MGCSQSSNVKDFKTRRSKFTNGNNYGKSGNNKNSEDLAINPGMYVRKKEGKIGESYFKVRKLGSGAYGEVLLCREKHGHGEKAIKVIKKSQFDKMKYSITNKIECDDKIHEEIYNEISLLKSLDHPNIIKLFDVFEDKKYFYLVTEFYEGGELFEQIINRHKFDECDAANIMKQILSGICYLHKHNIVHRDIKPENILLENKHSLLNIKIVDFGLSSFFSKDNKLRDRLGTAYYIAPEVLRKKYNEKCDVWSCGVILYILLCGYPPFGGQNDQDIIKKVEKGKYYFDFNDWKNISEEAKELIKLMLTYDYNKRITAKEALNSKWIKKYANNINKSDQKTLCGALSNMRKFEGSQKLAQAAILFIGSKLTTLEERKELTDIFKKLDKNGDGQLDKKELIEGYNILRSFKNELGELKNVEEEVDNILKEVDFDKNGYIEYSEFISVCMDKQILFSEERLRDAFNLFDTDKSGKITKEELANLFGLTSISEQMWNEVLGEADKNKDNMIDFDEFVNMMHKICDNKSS

[6] = target: Plasmodium falciparum protein kinase 6 (PK6, PF3D7_1337100) (UniProt Q8IDW1); assay: PfPK6 kinase inhibitors, biochemical, TCAMS library (AID 1159586); conditions: recombinant PfPK6, Kinase-Glo ATP depletion luminescence
Sequence of Plasmodium falciparum protein kinase 6 (PK6, PF3D7_1337100) (Q8IDW1 1-305): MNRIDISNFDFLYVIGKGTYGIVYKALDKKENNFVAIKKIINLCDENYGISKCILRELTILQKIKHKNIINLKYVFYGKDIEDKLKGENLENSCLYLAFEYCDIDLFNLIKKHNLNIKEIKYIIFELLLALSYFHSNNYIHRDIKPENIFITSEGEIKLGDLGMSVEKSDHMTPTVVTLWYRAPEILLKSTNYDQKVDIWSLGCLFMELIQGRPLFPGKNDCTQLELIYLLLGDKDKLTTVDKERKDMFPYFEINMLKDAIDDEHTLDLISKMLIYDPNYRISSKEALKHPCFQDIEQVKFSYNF

[7] = target: Protein kinase 7 (PK7), Plasmodium falciparum 3D7 (PF3D7_0213400) (UniProt Q7YTF7); assay: inhibition of Plasmodium PK7 catalytic activity – biochemical, TCAMS antimalarial set, Kinase-Glo luminescence (AID 1159587); conditions: recombinant PfPK7, Kinase-Glo ATP depletion luminescence
Sequence of Protein kinase 7 (PK7), Plasmodium falciparum 3D7 (PF3D7_0213400) (Q7YTF7 1-343): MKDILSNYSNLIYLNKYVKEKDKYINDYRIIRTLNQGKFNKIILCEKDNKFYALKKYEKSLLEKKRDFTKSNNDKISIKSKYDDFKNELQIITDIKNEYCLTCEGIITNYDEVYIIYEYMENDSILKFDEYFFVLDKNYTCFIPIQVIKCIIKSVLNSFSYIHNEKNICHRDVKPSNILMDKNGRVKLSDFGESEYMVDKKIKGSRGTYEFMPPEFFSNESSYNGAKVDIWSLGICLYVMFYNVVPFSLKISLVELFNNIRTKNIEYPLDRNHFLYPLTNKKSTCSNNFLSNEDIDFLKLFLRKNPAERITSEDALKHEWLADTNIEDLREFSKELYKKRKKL

[8] = target: Calcium-dependent protein kinase 4 (Plasmodium falciparum (isolate 3D7)) (UniProt Q8IBS5); assay: PfCDPK4 kinase inhibitors, biochemical, TCAMS library (AID 1159588; cut-off not given, nearly all actives have IC50 up to about 0.91 µM); conditions: recombinant PfCDPK4, Kinase-Glo ATP depletion luminescence
Sequence of Calcium-dependent protein kinase 4 (Plasmodium falciparum (isolate 3D7)) (Q8IBS5 whole entry, looked up): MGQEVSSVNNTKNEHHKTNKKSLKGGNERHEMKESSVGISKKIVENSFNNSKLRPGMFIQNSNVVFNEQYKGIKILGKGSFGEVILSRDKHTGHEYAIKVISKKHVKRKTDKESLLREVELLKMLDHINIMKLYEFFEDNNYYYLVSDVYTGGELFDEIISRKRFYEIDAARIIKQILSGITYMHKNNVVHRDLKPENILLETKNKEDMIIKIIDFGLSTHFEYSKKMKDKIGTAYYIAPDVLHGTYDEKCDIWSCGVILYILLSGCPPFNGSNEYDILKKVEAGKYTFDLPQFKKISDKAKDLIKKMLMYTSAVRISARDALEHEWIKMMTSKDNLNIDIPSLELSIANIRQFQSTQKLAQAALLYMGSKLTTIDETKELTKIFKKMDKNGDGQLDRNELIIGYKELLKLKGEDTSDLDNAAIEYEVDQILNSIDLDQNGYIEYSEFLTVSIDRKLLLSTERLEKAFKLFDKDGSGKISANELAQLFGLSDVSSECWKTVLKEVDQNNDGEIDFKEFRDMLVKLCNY

Row | Compound | growth inhibition [1] | inhibition [2] | inhibition [3] [%] | growth inhibition [4] | outcome [5] | outcome [6] | outcome [7] | outcome [8]
1 | CCNc1cc(C(=O)N[C@@H](Cc2cc(F)cc(F)c2)[C@H](O)CNCc2cccc(C(F)(F)F)c2)cc(N2CCCCS2(=O)=O)c1 | 80% (active) | 1% | -8 | 99% (active) | inactive | inactive | inactive | inactive
2 | O=C(Nc1ccc(-c2ccccc2)cc1)Nc1cccc(OCCN2CCCC2)c1 | 14% | 11% | -2 | 94% (active) | inactive | inactive | inactive | inactive
3 | Cc1ccc(Cl)c2sc(N3CCN(C(=O)c4ccc([N+](=O)[O-])o4)CC3)nc12 | 94% (active) | 21% | -5 | 97% (active) | inactive | inactive | inactive | inactive
4 | Clc1ccc(OCCC2CCN(CCCCCCN3CCCCC3)CC2)cc1Cl | 36% | 86% (active) | 9 | 97% (active) | inactive | inactive | inactive | inactive
5 | N#Cc1ccc2nc(-c3ccccc3)[nH]c2c1 | 1% | 7% | -1 | 95% (active) | inactive | inactive | inactive | inactive
6 | CCc1ccc(NC(=O)c2cccc(CN3CCCN(Cc4ccc(OC)cc4)CC3)c2)cc1 | -6% | 35% | 5 | 97% (active) | inactive | inactive | inactive | inactive
7 | Brc1cc2c(cc1C=NNc1nc(Nc3ccccc3)nc(Nc3ccccc3)n1)OCO2 | 32% | -7% | 1 | 100% (active) | inactive | inactive | inactive | inactive
8 | CCC(C)OC(=O)C1=C(C)NC2=C(C(=O)CC(c3ccc(OC)c(OC)c3)C2)C1c1ccc(C)o1 (stereo not given) | 82% (active) | 6% | 2 | 93% (active) | inactive | inactive | inactive | inactive
9 | CC(C)n1nc(C(=O)N2CCN(c3ccccc3)CC2)c2ccccc2c1=O | 3% | 34% | 0 | 96% (active) | inactive | inactive | inactive | inactive
10 | CN(C)c1cc(C(=O)N[C@@H](Cc2ccccc2)[C@H](O)CNC2CCCCC2)cc2[nH]ccc12 | 97% (active) | 10% | 3 | 98% (active) | inactive | inactive | inactive | inactive
11 | COc1ccc(C2CCN(CCCCNC(=O)c3ccc(NC(=O)c4ccc(Cl)cc4)cc3)CC2)cc1Cl | 75% (active) | 28% | 4 | 97% (active) | inactive | inactive | inactive | inactive
12 | CC(C)CNCc1cccc(-c2ccc(CNc3ccc4ncccc4c3)cc2)c1 | 32% | 13% | -3 | 94% (active) | inactive | inactive | inactive | inactive
13 | Oc1ccc(CCNc2nc(NCCCOc3cc(CN4CCCCC4)ccc3F)nc(N3CCNCC3)n2)cc1 | -3% | 30% | -1 | 101% (active) | inactive | inactive | inactive | inactive
14 | COCCNCc1ccc(-c2ccc(CNc3ccc4ncccc4c3)cc2)cc1 | 4% | 41% | -4 | 85% (active) | inactive | inactive | inactive | inactive
15 | Cc1cc2nc(-c3ccc(/C=C/C(=O)NC4CCN(Cc5ccccc5)CC4)cc3)[nH]c2cc1C | 89% (active) | 18% | -2 | 98% (active) | inactive | inactive | inactive | inactive
16 | CCNc1cc(CC)nc(Nc2ccc(C)cc2)n1 | 24% | 22% | -1 | 100% (active) | inactive | inactive | inactive | inactive
17 | CN1CCC(Oc2ccc(CN3CC[C@H](NC(=O)c4cccc(C#N)c4)C3)c3ccccc23)C1 (stereo not given in full) | 30% | 10% | -1 | 97% (active) | inactive | inactive | inactive | inactive
18 | O=C(Nc1nc2cc(S(=O)(=O)NCCCN3CCOCC3)ccc2n1CCCn1ccnc1)c1ccc(Cl)cc1 | -6% | -27% | -1 | 95% (active) | inactive | inactive | inactive | inactive
19 | NC(=O)c1cc(-c2ccccc2)cc2c(C3CCC(NCc4ccccc4)C3)c[nH]c12 (stereo not given) | 30% | 99% (active) | -7 | 95% (active) | inactive | inactive | inactive | inactive
20 | CCCC(C)N(Cc1ccc(C(C)(C)C)cc1)C(=O)c1cccc(C#N)c1 (stereo not given) | 45% | 14% | -9 | 86% (active) | inactive | inactive | inactive | inactive

Row | Compound | growth inhibition [1] | inhibition [2] | inhibition [3] [%] | growth inhibition [4] | outcome [5] | outcome [6] | outcome [7] | outcome [8]
21 | CC[C@H]1CN(Cc2cccc(O)c2)CC[C@H]1CCCc1ccnc2ccc(O)cc12 | 98% (active) | 14% | 4 | 103% (active) | inactive | inactive | inactive | inactive
22 | Cc1cccc2[nH]c(-c3ccc(-c4cccc(NC(=O)CCc5cnc[nH]5)c4)s3)nc12 | 70% (active) | 2% | -4 | 94% (active) | inactive | inactive | inactive | inactive
23 | Cc1ccccc1C1CCN(C2CCC(NC(=O)c3cncc(-c4ccccc4)c3)CC2)CC1 (stereo not given) | 92% (active) | 27% | -1 | 101% (active) | inactive | inactive | inactive | inactive
24 | COc1ccc(-c2cccc(NC(=O)c3cccc(C#N)c3)c2)cc1CN1CCN(C)CC1 | 16% | 25% | -2 | 91% (active) | inactive | inactive | inactive | inactive
25 | CCC[C@@H]([C@@H](CC1CCCCC1)C(=O)N[C@@H](CCCCNS(C)(=O)=O)C(=O)Nc1nccs1)N(O)C=O | 74% (active) | -13% | -1 | 101% (active) | inactive | inactive | inactive | inactive
26 | CCNC(=O)Nc1ccc(N(C)c2ccnc(NC3CC3)n2)cc1 | 80% (active) | 21% | -5 | 100% (active) | inactive | inactive | inactive | inactive
27 | OCCN1CCN(C(=S)Nc2ccccc2)CC1 | 7% | 6% | 2 | 97% (active) | inactive | inactive | inactive | inactive
28 | CC(CN(C)C)C(=O)Nc1ccc(-c2ccc(-c3nc4ccccc4[nH]3)s2)cc1 (stereo not given) | 86% (active) | 14% | 5 | 100% (active) | inactive | inactive | inactive | inactive
29 | O=C(Nc1ccc(OC(F)(F)F)cc1)NC1CCN(c2ccnc3ccccc23)CC1 | 40% | 40% | -7 | 101% (active) | inactive | inactive | inactive | inactive
30 | Cc1cc(C(=O)Nc2ccc3c(c2)CCN3C2CCN(Cc3cccc(F)c3F)C2)no1 (stereo not given) | 94% (active) | 0% | -4 | 95% (active) | inactive | inactive | inactive | inactive
31 | CCN(CC)CCn1c2ccccc2c2ccc(C(=O)Nc3ccc4sc(C)nc4c3)cc21 | 26% | 97% (active) | -5 | 84% (active) | inactive | inactive | inactive | inactive
32 | Cc1ccccc1C1CCN(C2CCC(NC(=O)/C=C/c3cc(F)cc(F)c3)CC2)CC1 (stereo not given) | 33% | 53% (active) | 3 | 99% (active) | inactive | inactive | inactive | inactive
33 | O=C(NCCCc1ccccc1)c1csc(C2CCCN(C(=O)c3ccc(O)c(-c4cccc5ccccc45)c3)C2)n1 (stereo not given) | 98% (active) | 3% | -1 | 97% (active) | inactive | inactive | inactive | inactive
34 | N#Cc1ccc2c(c1)CCN(CCC1CCC(NC(=O)/C=C/c3cc(Br)cs3)CC1)CC2 (stereo not given) | 1% | 3% | 5 | 93% (active) | inactive | inactive | inactive | inactive
35 | NC(N)=Nc1ccc(OCCCCCOc2ccc(N=C(N)N)c(Cl)c2)cc1Cl | 92% (active) | 18% | 6 | 92% (active) | inactive | inactive | inactive | inactive
36 | CC[C@H]1CN(CCCC(=O)c2ccccc2)CC[C@H]1CCCc1ccnc2ccc(OC(=O)c3ccccc3)cc12 | 68% (active) | 28% | 1 | 83% (active) | inactive | inactive | inactive | inactive
37 | CCCc1cc(Cc2cnc(N)nc2N)cc(CCC)c1OCCCCC(=O)OCC | -3% | 1% | 4 | 93% (active) | inactive | inactive | inactive | inactive
38 | CCN1CCN(c2cc(C)c3cc(NC(=O)c4cncc(Br)c4)ccc3n2)CC1 | 63% (active) | 3% | 3 | 97% (active) | inactive | inactive | inactive | inactive
39 | Cc1cc(N)nc2ccc(-c3cccc(CN)c3)cc12 | 59% (active) | 2% | -8 | 101% (active) | inactive | inactive | inactive | inactive
40 | Cc1cc(N2CCCN(C)CC2)nc(Nc2ccc(Br)cc2)n1 | 14% | 8% | 7 | 94% (active) | inactive | inactive | inactive | inactive
